Records with an inconclusive call do not appear. The source made the active and inactive calls. The call rests on the fitted dose curve.
Test: qHTS Assay for Lipid Storage Modulators (AID 1519); on activity change, negative = inhibition: on the % scale 0 is the no-effect control and ±100 the full control effect
Conditions: Drosophila S3 cells, BODIPY lipid droplet/cell ratio, laser cytometry, cells loaded with oleic acid; for activity change, negative = inhibition: at 57.5 µM (top of the series)
Source text: NIH Molecular Libraries Probe Production Centers Network [MLPCN]
NIH Chemical Genomics Center [NCGC]
Assay Submitter (PI): Beller, Mathias; Max-Planck-Institut fur Biophysikalische Chemie
NCGC Assay Overview: Storing lipids as a reservoir for energy or the anabolism of elementary metabolites is a common feature of probably all cells and is conserved from bacteria to humans. The universal cellular lipid storage organelle is the so-called lipid storage droplet (LD). Although ubiquitous, LDs share a simple structure composed of a hydrophobic core that harbors the storage lipids, which is shielded by a droplet-specific phospholipid monolayer to which proteins are attached. The current model of LD biogenesis involves an incorporation of the lipid core into the membrane leaflets of the endoplasmic reticulum (ER) followed by a subsequent budding-like maturation of a LD, which ultimately pinches off. Once released, LD volume can increase by localized lipogenesis or fusion of existing droplets. Storage lipids are re-mobilized enzymatically by lipase activity. Lipase regulation in the adipocyte is heavily studied and involves multiple components including catecholamine signaling, the LD-associated proteins Perilipin and comparative gene identification-58 (CGI-58) and at least two lipases named hormone sensitive lipase (HSL) and adipocyte triglyceride lipase (ATGL). LD regulation outside of the adipocyte is poorly understood and only few components are known. However, there is an urgent need to learn more about ectopic fat depots as mislocalized storage of lipids, for example in the liver or muscle, is an eminent health problem associated with insulin resistance or the metabolic syndrome. We developed a laser-scanning cytometer assay to enable 1,536-well screening and combined the results of the small molecules screen with an RNAi database based on lipid storage.
NCGC Assay Protocol Summary:
We dispensed 4 uL of cells at 1.25 x 10^6 cells/mL into LoBase Aurora COC 1,536-well plates (black walled, clear bottom) with a bottle-valve solenoid-based dispenser (Aurora) to obtain 5,000 cells/well. Triacsin C (Sigma-Aldrich T-4540), an inhibitor of long-chain fatty acyl CoA synthetase that blocks synthesis of triglycerides, was used as a positive control for lipid under-storage. A total of 23 nL of compound solution of different concentrations were transferred to the assay plates using a Kalypsys pin tool equipped with a 1,536-pin array containing 10-nL slotted pins (FP1S10, 0.457-mm diameter, 50.8 mm long; V&P Scientific). One microliter of oleic acid (400 uM) was added, and the plate was lidded with stainless steel rubber gasket lined lids containing pinholes. […] Fluorescence was detected by excitation of the fluorophores with a 488-nm laser on an Acumen Explorer (TTP Lab Tech). The total intensity in channel 1 (500-530 nm) reflected lipid droplet accumulation. […] The ratio of the total intensity in PMT channel 1 over total intensity of channel 3 was also calculated. Percent activity was computed relative to an internal control (100% inhibited lipid droplet deposition due to the presence of 20 uM Triacsin C), which was added to 32 wells/plate.

[1] = measured here: cell count channel max response
[2] = measured here: lipid channel max response

| SMILES | activity change, negative = inhibition | max response [1] | max response [2] |
| --- | --- | --- | --- |
| C=CCSSCC=C | 11.8% (inactive) | 5.28% | 18.2% |
| C=CC1CN2CCC1CC2C(O)c1ccnc2ccccc12 (configuration not stated) | 8.66% (inactive) | 10.9% | 22.1% |
| C=CCN1CCC2(C)c3cc(O)ccc3CC1C2C (configuration not stated) | -2.86% (inactive) | 24.1% | 21.8% |
| CC(C)(C)NC[C@@H](O)COc1cccc2[nH]c(C#N)cc12 | 2.4% (inactive) | -20.5% | -17.5% |
| CC(C)(O)[C@@H]1[C@H]2OC(=O)[C@@H]1[C@]1(O)C[C@H]3O[C@]34C(=O)O[C@H]2[C@@]14C (tested in a mixture with another compound) | -0.708% (inactive) | -8.87% | -11.1% |
| NC(N)=Nc1ccc2[nH]c3c(c2c1)C[C@]1(O)[C@@H]2Cc4ccc(O)c5c4[C@]1(CCN2CC1CC1)[C@@H]3O5 | -1.94% (inactive) | 2.17% | 1.06% |
| C=CCN1CC[C@@]23c4c5ccc(O)c4O[C@H]2/C(=N\N=C2/CC[C@@]4(O)[C@H]6Cc7ccc(O)c8c7[C@@]4(CCN6CC=C)[C@@H]2O8)CC[C@]3(O)[C@@H]1C5 | 1.28% (inactive) | 10.9% | 11.9% |
| CCN(CC)/[N+]([O-])=N/O | 8.09% (inactive) | -15% | -4.74% |
| C[C@H](N)Cc1c[nH]c2ccc(O)cc12 | 0.648% (inactive) | 20.6% | 23.2% |
| CN[C@@H](Cc1c[nH]c2ccccc12)C(=O)O | 2.25% (inactive) | -7.03% | 3.12% |
| CN1CC(CO)=C[C@H]2c3cccc4[nH]cc(c34)C[C@H]21 | 6.54% (inactive) | 8.91% | 13% |
| CC(C(=O)O)c1ccc(-c2ccccc2)c(F)c1 (configuration not stated) | 7.18% (inactive) | 15.4% | 28.2% |
| CC[C@]1(C2=NCCN2)Cc2ccccc2O1 | 2.09% (inactive) | 4.62% | 7.07% |
| CNCCc1cnc[nH]1 | 4.08% (inactive) | -7.35% | -3.08% |

From PubChem BioAssay (NCATS)
